In the library only some 1.6% were active in any assay of this set; here they are far more common.
KCNQ2 inh – blocks the rat KCNQ2 potassium channel; CHO-K1 KCNQ2, FluxOR thallium flux, 20 min; stronger effect = lower value; B-score at 10 µM; hit rate 1.1% among 310,000;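 active = fluorescence ratio B-score at most minus 3 library SDs, with starting brightness B-score within 2 library SDs, cut at about -5.5 in these data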
KCNQ2 enhance – KCNQ2 (rat) channel potentiation. O88943. CHO-K1 KCNQ2, FluxOR thallium flux fluorescence; stronger effect = higher value. B-score at 10 µM. hit rate 0.54% among 310,000. AID 2239;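 active = fluorescence ratio B-score at least 3 SD of library B-scores, with initial fluorescence B-score within 3 of them, cut at about 5.3 in these data; same plate scores as AID 2156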;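 also: B-score of peak minus minimum over baseline fluorescence ratio after K+ and Tl+ stimulus; positive B-score means potentiation of KCNQ2 with more thallium influx and brighter signal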
Kir21 conf inh – confirmation of mouse Kir2.1 potassium channel inhibitors; AID 2032; Kir2.1-expressing cells, FluxOR thallium flux fluorescence; stronger effect = lower value; shares compounds with KCNQ2 enhance; hit rate 41% among 2,300; Tl flux remaining, % of negative control (stronger effect = lower value), % at 10 µM;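 active = Primary-screen hit whose thallium flux fell at least 3 control SD below untreated wells in both duplicates, with normal baseline fluorescence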;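 also: 0% = blank wells without stimulus and 100% = stimulated no-compound controls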
HEK293 ctr – parental HEK293 activity in Kir2.1 inhibitor counter-screen | parental HEK293 cells, FluxOR thallium flux fluorescence; 0% = unstimulated blank wells | FluxOR signal as % of negative control (100 = no effect), % at 10 µM | hit rate 19% among 2,300 | shares compounds with KCNQ2 enhance;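 active = dye signal at least 3 control SD above or below untreated wells in both duplicates, raw fluorescence within 3, either direction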;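 also: percent is based on the flux ratio of peak minus minimum fluorescence over baseline F0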
CHO-K1 ctr – alters thallium flux in parental CHO-K1 cells, KCNQ2 counter-screen | shares compounds with KCNQ2 enhance | hit rate 43% among 1,200 | FluxOR thallium flux fluorescence; zero = vehicle mean+3SD, 100% = vehicle-minus-blank window | AID 2282 | activity increase over 3SD of controls, % at 10 µM;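 active = signal rise of at least 3 SD above the untreated control mean, in both duplicate wells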;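 also: counter screen of KCNQ2 potentiator hits so any rise reflects channel-independent effects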
KCNQ1 pot spec – human KCNQ1 counter-target activity of KCNQ2 potentiators | shares compounds with KCNQ2 enhance | CHO KCNQ1 stable, FluxOR thallium flux fluorescence; beyond 3SD, as % of vehicle-control signal | activation over 3SD threshold, % at 10 µM | hit rate 28% among 1,200;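 active = fluorescence ratio rise of at least 3 SD of vehicle wells above their mean, in both replicate wells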;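 also: 0% = vehicle mean plus 3 SD and 100% = vehicle minus unstimulated blank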
Target sequence (P51787 whole entry, looked up): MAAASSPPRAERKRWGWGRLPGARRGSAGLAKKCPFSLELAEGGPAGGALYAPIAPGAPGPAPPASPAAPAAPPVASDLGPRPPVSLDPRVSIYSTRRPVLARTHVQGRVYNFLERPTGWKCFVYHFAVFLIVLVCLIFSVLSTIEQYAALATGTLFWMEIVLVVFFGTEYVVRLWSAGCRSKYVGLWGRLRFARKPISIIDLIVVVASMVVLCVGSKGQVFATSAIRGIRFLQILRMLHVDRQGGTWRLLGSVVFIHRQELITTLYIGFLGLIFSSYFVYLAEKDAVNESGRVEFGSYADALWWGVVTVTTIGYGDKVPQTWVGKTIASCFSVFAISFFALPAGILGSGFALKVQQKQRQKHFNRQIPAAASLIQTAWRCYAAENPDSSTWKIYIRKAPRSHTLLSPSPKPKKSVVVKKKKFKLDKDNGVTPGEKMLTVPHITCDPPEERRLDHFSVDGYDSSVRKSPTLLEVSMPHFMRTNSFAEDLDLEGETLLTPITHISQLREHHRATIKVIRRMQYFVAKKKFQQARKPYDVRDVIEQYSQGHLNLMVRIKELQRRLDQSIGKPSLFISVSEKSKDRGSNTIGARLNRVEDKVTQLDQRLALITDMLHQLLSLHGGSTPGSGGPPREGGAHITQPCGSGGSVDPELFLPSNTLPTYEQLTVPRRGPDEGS
KCNQ2 pot confirm – confirmation of rat KCNQ2 potassium channel potentiators. shares compounds with KCNQ2 enhance. hit rate 68% among 1,200. potentiation, less the hit threshold, % at 10 µM. CHO-KCNQ2 cells, FluxOR thallium flux fluorescence;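 active = fluorescence ratio rising 3 SD or more over the vehicle control mean in both replicates, plus primary screen hit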;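 also: peak minus minimum thallium fluorescence divided by baseline after K/Tl stimulus; 0% = vehicle mean plus 3 SD and 100% = vehicle minus unstimulated blank difference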
Kir2-1 sel – tests whether KCNQ2 potentiators also affect mouse Kir2.1. shares compounds with KCNQ2 enhance. hit rate 2% among 1,200. AID 2345. activity over 3SD threshold, % at 10 µM. HEK293 Kir2.1, FluxOR thallium flux fluorescence;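 active = fluorescence ratio rise of at least 3 SD above the vehicle-control mean, seen in both replicates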;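 also: 0% = vehicle mean plus 3 SD and 100% = vehicle minus no-stimulus blank window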
KCNQ2 W236L pot – KCNQ2 potentiators acting on retigabine-insensitive rat KCNQ2 W236L mutant; shares compounds with KCNQ2 enhance; CHO KCNQ2-W236L, automated patch clamp current; current increase over 3SD of negative controls (%), stronger effect = higher value, % at 25 µM; hit rate 10% among 940; AID 2558;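 active = current increase at least 3 SD of the untreated controls above them in both duplicate recordings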
Numbers without * were called inactive.

What do the screens show for `COc1ccc(/C=C2\C(=O)ON=C2c2ccccc2)cc1`?
KCNQ2 inh: inactive

How did Clc1ccc(CNC2CCN(Cc3ccccc3)CC2)cc1 do in these assays?
KCNQ2 inh: inactive; Kir21 conf inh: 28%*; HEK293 ctr: inactive

What do the screens show for `CN1CCC(NCCC(c2ccc(F)cc2)c2ccc(Cl)cc2)CC1` (configuration not stated)?
KCNQ2 inh: inactive; Kir21 conf inh: 56%*; HEK293 ctr: inactive

Results for O=C(CSc1nccc(=O)[nH]1)N1CCN(c2ccccc2)CC1 ?
KCNQ2 inh: inactive; KCNQ2 enhance: 0.67

Results for COc1cccc(/C(C)=N/NC(=O)Cc2c(C)[nH][nH]c2=O)c1 ?
KCNQ2 inh: inactive; KCNQ2 enhance: 0.03

What do the screens show for `COc1ccc(C2(CNC(=O)c3ccccc3)CCCC2)cc1OC`?
KCNQ2 inh: inactive

What do the screens show for `CCCOC1CCCN(C(=O)c2cc(Cl)c(Cl)cc2C(=O)O)C1` (configuration not stated)?
KCNQ2 inh: inactive; KCNQ2 enhance: 8.6*; Kir21 conf inh: inactive; HEK293 ctr: inactive; CHO-K1 ctr: -11; KCNQ1 pot spec: -18; KCNQ2 pot confirm: -8; Kir2-1 sel: -34

How did O=C(OC1C2CCC1C1CN(CCc3ccccc3)CC12)c1ccccc1 (configuration not stated) do in these assays?
KCNQ2 inh: inactive; KCNQ2 enhance: 0.21

Results for O=S(=O)(c1ccc(N2CCN(CCO)CC2)nc1)N1CCOCC1 ?
KCNQ2 inh: inactive

How did Cc1cc(C(=O)CCC(=O)N2CCN(S(=O)(=O)c3ccccc3)CC2)c(C)s1 do in these assays?
KCNQ2 inh: inactive; KCNQ2 enhance: 6.2*; Kir21 conf inh: inactive; HEK293 ctr: inactive; CHO-K1 ctr: -14; KCNQ1 pot spec: -14; KCNQ2 pot confirm: 11*; Kir2-1 sel: -32; KCNQ2 W236L pot: inactive

How did CCCCn1c(N)c(N(CCOC)C(=O)c2ccc3c(c2)OCCO3)c(=O)[nH]c1=O do in these assays?
KCNQ2 inh: inactive; KCNQ2 enhance: 1.5

How did CC(=O)c1c(CSc2ccccc2)oc2ccc(O)c(CN(C)C)c12 do in these assays?
KCNQ2 inh: inactive; Kir21 conf inh: 38%*; HEK293 ctr: 64%*

What do the screens show for `CCN(CC)S(=O)(=O)c1cccc(C(=O)NC(C(=O)NC2=NCCS2)C(C)C)c1` (configuration not stated)?
KCNQ2 inh: inactive; KCNQ2 enhance: 0.24

Results for COc1ccc(/C(C)=N/Nc2cccc(C(=O)O)c2)cc1OC ?
KCNQ2 inh: inactive

Results for Cc1c(Cl)cccc1NC(=O)C(=O)NNC(=O)c1ccccc1F ?
KCNQ2 inh: inactive; KCNQ2 enhance: 22*; Kir21 conf inh: inactive; HEK293 ctr: 426%*; CHO-K1 ctr: -6; KCNQ1 pot spec: -11; KCNQ2 pot confirm: 73*; Kir2-1 sel: -7; KCNQ2 W236L pot: inactive

How did CCOc1ccc(/C=C2\SC(=S)NC2=O)cc1OC do in these assays?
KCNQ2 inh: inactive; KCNQ2 enhance: 3.8

What do the screens show for `COc1ccc(CNCC(O)(c2ccccc2)c2ccc(F)cc2)cc1OC` (configuration not stated)?
KCNQ2 inh: inactive; KCNQ2 enhance: 0.98

How did COCCCNc1nc(CC(C)C)nc2c1nnn2Cc1ccccc1 do in these assays?
KCNQ2 inh: inactive

How did CCCCCCOC(=O)C[N+](C)(C)CCOC1CC2CCC1(C)C2(C)C (configuration not stated) do in these assays?
KCNQ2 inh: inactive; Kir21 conf inh: 24%*; HEK293 ctr: inactive

Results for CSc1nc2c(c(=O)[nH]1)C(c1cccc(Cl)c1)CC(=O)N2 (configuration not stated) ?
KCNQ2 inh: inactive; KCNQ2 enhance: 0.81

What do the screens show for `CCC(Cc1ccccc1)NC(=O)c1ccc2nc(N3CCOCC3)sc2c1` (configuration not stated)?
KCNQ2 inh: inactive

Results for CCOc1ccc(N(CC(=O)NC2CCCCC2)C(=O)Cn2nnc(-c3ccc(C)o3)n2)cc1 ?
KCNQ2 inh: inactive; KCNQ2 enhance: 1.2

What do the screens show for `CCc1nnc(NC(=O)c2nc(S(=O)(=O)Cc3ccccc3)ncc2Cl)s1`?
KCNQ2 inh: inactive; KCNQ2 enhance: 12*; Kir21 conf inh: inactive; HEK293 ctr: inactive; CHO-K1 ctr: 97*; KCNQ1 pot spec: -19; KCNQ2 pot confirm: 87*; Kir2-1 sel: -44; KCNQ2 W236L pot: 70%*

Results for CC(=O)Cc1nsc(NC(=O)c2cn(-c3ccccc3)nc2-c2ccc(Br)cc2)n1 ?
KCNQ2 inh: inactive; KCNQ2 enhance: 0.67

Results for O=C(Nc1csnn1)c1csnn1 ?
KCNQ2 inh: inactive

Results for COc1cccc(NC(=O)C(c2ccccc2)N2CCCCC2)c1 (configuration not stated) ?
KCNQ2 inh: inactive

Results for O=C(Nc1ccc(N2CCN(C(=O)c3cccs3)CC2)cc1)c1ccc(F)cc1 ?
KCNQ2 inh: inactive

How did CCn1c2ccccc2c2cc(NC(=O)CNCC3CCCO3)ccc21 (configuration not stated) do in these assays?
KCNQ2 inh: inactive; KCNQ2 enhance: 1.9; Kir21 conf inh: 48%*; HEK293 ctr: inactive

How did CCC(NC(=O)NC1CCCCC1)c1ccccc1 (configuration not stated) do in these assays?
KCNQ2 inh: inactive; KCNQ2 enhance: 19*; Kir21 conf inh: inactive; HEK293 ctr: inactive; CHO-K1 ctr: -18; KCNQ1 pot spec: -13; KCNQ2 pot confirm: 70*; Kir2-1 sel: -35; KCNQ2 W236L pot: inactive

What do the screens show for `COc1cc(OC)c(OC)cc1CNc1cc(C)ccc1OC`?
KCNQ2 inh: inactive; Kir21 conf inh: 54%*; HEK293 ctr: inactive

How did CN(C)CCNc1ncnc2c1sc1nc(N3CCCC3)c3c(c12)CC(C)(C)OC3 do in these assays?
KCNQ2 inh: inactive; KCNQ2 enhance: 4.8

What do the screens show for `CC1CCN(C(=O)CCNS(=O)(=O)c2ccc(Cl)cc2)CC1`?
KCNQ2 inh: inactive; KCNQ2 enhance: 0.31

What do the screens show for `COc1ccc(-c2cc3nc4ccccc4n3c(N)c2C#N)cc1`?
KCNQ2 inh: inactive

How did COc1ccccc1NC(=O)Cc1csc(NC(=O)c2ccccc2)n1 do in these assays?
KCNQ2 inh: inactive; KCNQ2 enhance: 0.37

Results for COc1ccccc1C(=O)NNC(=O)c1ccc(Cl)cc1 ?
KCNQ2 inh: inactive; KCNQ2 enhance: 0.04

How did N/C(=N\OC(=O)Cc1ccccc1)c1ccccc1Cl do in these assays?
KCNQ2 inh: inactive; KCNQ2 enhance: 0.09

Results for Cc1occc1C(=O)NCCCCNC(=O)c1ccoc1C ?
KCNQ2 inh: inactive; KCNQ2 enhance: 0.46

From PubChem
